Bioassay records from PubChem BioAssay.
An excerpt weighted towards active compounds, which were near 11% of everything screened.
3T3 cytotox = kills NIH 3T3 cells | NIH 3T3 viability, CellTiter-Glo ATP luminescence, 48-72 h | Potency, µM (highest dose often 96.7 µM), actives largely listed as inhibitors | hit rate 4.3% among 94,000 | AID 1345082; also: nearly all actives have a fitted effect of over 55% in size
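Cytotoxicity was measured by CellTiter-Glo ATP luminescence after 48 or 72 h compound exposure at 37 °C. Mouse NIH 3T3 fibroblasts were seeded at 400 cells/well and dosed by 23 nL pin transfer.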
Luciferase inh = Photinus pyralis luciferase inhibition. P08659. hit rate 2.5% among 76,000. purified P. pyralis luciferase, luminescence, biochemical. Potency, µM (highest dose often 115 µM), actives largely listed as inhibitors; also: nearly all actives have a fitted effect of over 65% in size
Target sequence (P08659 whole entry, looked up): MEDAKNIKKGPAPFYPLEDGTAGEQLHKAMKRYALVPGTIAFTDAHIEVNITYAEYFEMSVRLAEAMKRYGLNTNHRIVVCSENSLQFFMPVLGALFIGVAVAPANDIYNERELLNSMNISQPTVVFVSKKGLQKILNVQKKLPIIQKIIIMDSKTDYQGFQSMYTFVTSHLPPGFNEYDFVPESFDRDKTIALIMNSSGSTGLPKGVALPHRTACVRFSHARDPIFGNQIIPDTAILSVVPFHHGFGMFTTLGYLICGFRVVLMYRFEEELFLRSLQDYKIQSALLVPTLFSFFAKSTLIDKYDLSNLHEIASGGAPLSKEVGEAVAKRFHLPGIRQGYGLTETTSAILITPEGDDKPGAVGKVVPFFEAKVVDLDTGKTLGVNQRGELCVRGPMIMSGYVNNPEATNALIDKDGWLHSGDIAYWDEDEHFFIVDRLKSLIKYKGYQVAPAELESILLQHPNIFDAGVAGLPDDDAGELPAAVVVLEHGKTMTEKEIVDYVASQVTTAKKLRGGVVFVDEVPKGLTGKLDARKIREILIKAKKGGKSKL
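Inhibitors were tested against purified firefly luciferase in a biochemical, low-substrate format (both substrates at 10uM) and luminescence measured with a CCD imager.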
hNpr1 antagonist = human Npr1 receptor antagonism. hit rate 1.6% among 76,000. AID 1347048. Potency, µM (top dose mostly 46.3 µM), actives largely listed as inhibitors. HEK293 hNpr1 GloSensor cGMP, ANP-stimulated luminescence. P16066; calls by dose curve; also: nearly all actives have a fitted effect of over 60% in size
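Compound pre-incubated 30 min at room temperature on GloSensor-loaded HEK293 cells stably carrying hNpr1 and the pGS-40F cGMP biosensor. Stimulation uses hNppA at 0.1 nM final; luminescence is taken at baseline and 20 min post-agonist.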
HEK293 tox = HEK 293 cell cytotoxicity | HEK 293 viability, ATP luminescence (CellTiter-Glo), 48-72 h | Potency, µM (highest dose often 115 µM), usual class: inhibitors | hit rate 6.6% among 94,000 | AID 1345083; also: nearly all actives have a fitted effect of over 60% in size
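qHTS cytotoxicity; HEK 293, 250 cells/well; compound pinned; 48 or 72 hr, 37 degree Celsius, 5% CO2, 95% humidity; CellTiter-Glo, 10 min RT; luminescence (ATP).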
A number is an active result. Unless noted, calls follow the shape of the dose curve; as a rule, active = well fitted curve in the direction sought with a large enough effect; inconclusive = small, poorly fitted or top-dose-only effect, or another doubt; inactive = no such curve, though single readings can be large; an effect the other way counts as inactive or inconclusive.

For COc1ccc(CC(=O)N2CC[C@@H](CC(=O)O)[C@@H](CCN3C[C@@H]4C[C@H](C3)c3cccc(=O)n3C4)C2)cc1 the results were 3T3 cytotox inactive, Luciferase inh inactive, hNpr1 antagonist inactive and HEK293 tox inactive.
Cn1nc(-c2cccc(F)c2)c(N2CCCCC2)c1NC(=O)c1ccccc1F was read as 3T3 cytotox 39.8µM and HEK293 tox 39.8µM.
Cc1cccc(-c2cccc(CN3CCC(NC(=O)c4ccncc4)CC3)c2)c1 was read as 3T3 cytotox 31.6µM and HEK293 tox 31.6µM.
For CCc1cccc2c(C(CC(=O)NCCc3ccc(OC)c(OC)c3)c3ccccc3OC)c[nH]c12 (stereo unspecified) the results were 3T3 cytotox inconclusive, Luciferase inh inactive, hNpr1 antagonist inactive and HEK293 tox 35.5µM.
Screening O=C(NCc1ccccc1)c1ccc2c(c1)n(Cc1ccc(F)cc1)c(=O)c1ccnn12 returned 3T3 cytotox 32µM, Luciferase inh inactive, hNpr1 antagonist inactive and HEK293 tox 28µM.
`Cc1ccccc1C(=O)NC1CCN(Cc2ccc(-c3ccsc3)cc2)C1` (stereo unspecified) gave 3T3 cytotox inconclusive and HEK293 tox 79.4µM.
`CC1=C[C@@H](CNC(=O)c2ccco2)[C@H](C(C)C)C[C@H]1CC(=O)N(C)Cc1ccccc1` gave 3T3 cytotox 100µM, Luciferase inh inactive, hNpr1 antagonist inactive and HEK293 tox inconclusive.
For CC1=C[C@@H](CNC(=O)[C@@H]2CCCC[C@@H]2C(=O)O)[C@H](C(C)C)C[C@H]1Cc1nc2c(C)cccc2[nH]1 the results were 3T3 cytotox inactive, Luciferase inh inactive, hNpr1 antagonist inactive and HEK293 tox inactive.
For O=C(NC1CCCC1)N1CC(Oc2ccccc2-c2nc(-c3ccccc3)no2)C1 the results were 3T3 cytotox 32µM, Luciferase inh inactive, hNpr1 antagonist inactive and HEK293 tox inconclusive.
Screening Cc1ccc(CN2C[C@H]3CN(Cc4cccc(OC(F)(F)F)c4)CCN3C2=O)cc1 returned 3T3 cytotox 45µM, Luciferase inh inactive, hNpr1 antagonist inactive and HEK293 tox 63µM.
CCCCn1c(=O)c(C(=O)N2CCCCC2)nc2cccnc21 was read as 3T3 cytotox inactive and HEK293 tox inactive.
`CN(C)c1ccc(CN2CC[C@H](c3nc4c(C(N)=O)cccc4[nH]3)C2)cc1` gave 3T3 cytotox 100µM, Luciferase inh inactive, hNpr1 antagonist inconclusive and HEK293 tox 71µM.
For COc1ccc(-c2cc(C[C@H]3CNCC[C@H]3CC(=O)N3CCN(c4ccccc4OC)CC3)no2)cc1 the results were 3T3 cytotox 14µM, Luciferase inh inactive, hNpr1 antagonist inactive and HEK293 tox inconclusive.
`Cn1ccc2cc(-c3ccc4ncn(Cc5ccccn5)c(=O)c4n3)ccc21` gave 3T3 cytotox 89µM, Luciferase inh 45µM, hNpr1 antagonist inactive and HEK293 tox inactive.
Screening Cc1nn(-c2ccccc2)c2c1C(C(C)C)N(C1CCCN(C(=O)c3ccc(Cl)nc3)C1)C2=O (stereo unspecified) returned 3T3 cytotox inconclusive and HEK293 tox 40µM.
For CN(Cc1cccc(C(F)(F)F)c1)S(=O)(=O)c1cccs1 the results were 3T3 cytotox inconclusive, Luciferase inh inactive, hNpr1 antagonist inactive and HEK293 tox 89.1µM.
For COc1cccc(Nc2ccnc(N3CCN(C(C)=O)CC3)n2)c1 the results were 3T3 cytotox inconclusive and HEK293 tox inactive.
`CC(=O)N1CCC(N2C(=O)c3c(c(C)nn3-c3ccccc3)C2C(C)C)CC1` (stereo unspecified) gave 3T3 cytotox inconclusive and HEK293 tox inactive.
`COc1ccccc1-c1cccc(CN2CCCC(C(=O)NCc3ccc(C(F)(F)F)cc3)C2)c1` (stereo unspecified) gave 3T3 cytotox 22µM and HEK293 tox 18µM.
`O=C(C[C@@H]1CCNC[C@@H]1Cc1cc(-c2ccccc2)on1)NCc1cccnc1` gave 3T3 cytotox inactive, Luciferase inh inactive, hNpr1 antagonist inactive and HEK293 tox inactive.
`CN(Cc1ccccc1)Cc1cn([C@H]2CO[C@H]3[C@@H]2OC[C@@H]3NCC2CCCCC2)nn1` gave 3T3 cytotox inconclusive, Luciferase inh inactive, hNpr1 antagonist inactive and HEK293 tox inconclusive.
COC(=O)CNC(=O)c1nn(C)c2nc(-c3ccccc3OC)ccc12 was read as 3T3 cytotox inactive and HEK293 tox inactive.
Screening COc1cccc(-c2ccc(CN3CCCC(NC(=O)c4ccc(F)cc4)C3)cc2)c1 (stereo unspecified) returned 3T3 cytotox 32µM and HEK293 tox 11µM.
`CCOc1ccccc1C(=O)N1CCCC2(C1)NC(=O)N(Cc1ccc(Cl)cc1)C2=O` (stereo unspecified) gave 3T3 cytotox inconclusive, Luciferase inh inactive, hNpr1 antagonist inactive and HEK293 tox 79µM.
Screening CN(Cc1ccc(F)cc1)Cc1cnc(S(C)(=O)=O)n1CCCc1ccccc1 returned 3T3 cytotox inconclusive, Luciferase inh inactive, hNpr1 antagonist inactive and HEK293 tox 20µM.
O=C(NCC1CC1)c1noc(-c2ccccc2F)n1 was read as 3T3 cytotox inactive, Luciferase inh 39.8µM, hNpr1 antagonist inactive and HEK293 tox inactive.
COc1ccc(-c2nccn3cc(C(=O)O)nc23)cc1 was read as 3T3 cytotox inactive, Luciferase inh inactive, hNpr1 antagonist inactive and HEK293 tox inactive.
Screening c1ccc(CN2CCC[C@H]2c2nc(-c3ccc(N4CCOCC4)nc3)no2)cc1 returned 3T3 cytotox inactive, Luciferase inh inactive, hNpr1 antagonist inactive and HEK293 tox 89.1µM.
COc1ccc(-c2cc(C[C@H]3CNCC[C@H]3CC(=O)NCc3cccnc3)no2)cc1 was read as 3T3 cytotox inactive, Luciferase inh inactive, hNpr1 antagonist inactive and HEK293 tox inactive.
Screening CCc1noc(-c2cccn3c(CNC(=O)c4ccccc4)nnc23)n1 returned 3T3 cytotox inactive, Luciferase inh inactive, hNpr1 antagonist inactive and HEK293 tox inactive.
For O=C(NCCCc1ccccc1)C1CCCN1Cc1ccc(-c2cncnc2)cc1 (stereo unspecified) the results were 3T3 cytotox inactive and HEK293 tox inconclusive.
`CCC1=C(C(=O)OC)C(c2ccccc2OC)N2C(CC(=O)NC(C)(C)C)=CSC2=N1` (stereo unspecified) gave 3T3 cytotox inactive, Luciferase inh inactive, hNpr1 antagonist inactive and HEK293 tox inactive.
For COc1ccc(-c2cc(C(=O)NCC(F)(F)F)nn3cnnc23)cc1 the results were 3T3 cytotox inconclusive and HEK293 tox inactive.
For COc1ccc(Nc2ccnc(N3CCC(C(=O)NC4CCCC4)CC3)n2)cc1 the results were 3T3 cytotox 35µM and HEK293 tox inconclusive.
Cc1cnc(C(=O)N[C@@H]2CCC[C@@H]2C(=O)NCCc2ccccc2)cn1 was read as 3T3 cytotox inactive, Luciferase inh inactive, hNpr1 antagonist inactive and HEK293 tox inactive.
COc1ccc(-c2noc([C@@H]3CCCN3C(=O)c3cc(Cl)ccc3OC)n2)cc1 was read as 3T3 cytotox inconclusive, Luciferase inh inactive, hNpr1 antagonist inactive and HEK293 tox 25µM.
Screening Cc1noc2c(N(C)C)cc(-c3cccc(C(F)(F)F)c3)nc12 returned 3T3 cytotox inconclusive, Luciferase inh inactive, hNpr1 antagonist inactive and HEK293 tox inactive.
Screening COc1cccc(CNC(=O)c2ccc3nnc(-c4cccc(C(F)(F)F)c4)n3c2)c1 returned 3T3 cytotox inconclusive and HEK293 tox 44.7µM.
`O=C(c1cccs1)N1CCOc2ccc(N3CCCC3)cc2C1` gave 3T3 cytotox inconclusive and HEK293 tox 17.8µM.
